From PubChem BioAssay (NCATS)
Records with an inconclusive call do not appear. Calls of active or inactive are those of the source. Unless noted, the call rests on the fitted dose curve; in most records, active means well fitted curve in either direction with a large enough effect (not every such curve was filed as active); inconclusive means small, poorly fitted or top-dose-only effect, or another doubt; inactive means flat fitted curve, though single readings scatter.

Tests used:
[1] = molecular target: Lysosomal acid glucosylceramidase (Homo sapiens) (UniProt P04062); test: Glucocerebrosidase-p2 (AID 348; in the data active means potency below about 10 µM; further: potency means the concentration at half of the fitted maximal effect); conditions: purified GBA, blue fluorogenic substrate, 40 min
Method in brief: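 Compounds titrated from 0.6 nM upwards against 0.2 nM enzyme in pH 5.9 citric acid/KH2PO4, taurocholate, tween-20; blue fluorogenic substrate 80 uM, 40 min room temperature, stopped and read Ex 365/Em 440 for AC50.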

[2] = AP1 Signaling Pathway (AID 357); conditions: ME-180 AP-1-bla reporter, EGF-induced, beta-lactamase ratio, 5 h; at 7.69 µM (top of the series) unless noted; further: on the % scale 0 is the no-effect control and ±100 the full control effect
Method in brief: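 AP-1-bla ME-180 cells with beta-lactamase reporter under AP-1 response element, stimulated with EC50 EGF; compounds titrated, 5 hours at 37 degrees Celsius. CCF4 read at 460/530 nm ratio; positive and negative modulators judged by AC50.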

[3] = Stat Signaling Pathway (AID 446); conditions: ME-180 SIE beta-lactamase reporter, IL-6 stimulated, 5 h; at 7.69 µM (top of the series) unless noted;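 further: ME-180 cervical cancer cells given 40 pM IL-6 alongside compound; SIE-controlled beta-lactamase reporter measured as 460/530 nm FRET emission ratio; on the % scale 0 is the no-effect control and ±100 the full control effect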
Method in brief: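 ME-180 SIE-bla cells; overnight plating; cpd + IL-6 40 pM, 5 h, 37 C; LiveBLAzer 2.5 h RT; 460/530 nm emission ratio. Normalized to 300 pM IL-6 and 125 nM JAK inhibitor controls.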

[4] = molecular target: Glucocorticoid receptor (Homo sapiens) (UniProt P04150); test: GR-EFC Redistribution (AID 451; calls by dose curve; further: potency means the concentration at half of the fitted maximal effect); conditions: CHO-K1 GR-EFC translocation, beta-gal luminescence, 2 h
Method in brief: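 CHO-K1 cells expressing nuclear EA and GR-ED fragments of b-gal; compounds titrated up to 46 uM final, 2 h at 37 C. GR nuclear translocation read as complemented b-gal luminescence after 1 h RT detection.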

[5] = molecular target: Mitogen-activated protein kinase 10 (Mus musculus) (UniProt Q61831); test: JNK3 AlphaScreen Assay (AID 530); conditions: JNK3 lysate, c-Jun phosphorylation; series mostly up to 57.1 µM;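 further: kinase came from lysate of stimulated human HepG2 cells; signal reports phosphorylation of biotinylated GST-cJun 1-79 at Ser73 with 10 µM ATP; on the % scale 0 is the no-effect control and ±100 the full control effect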
Method in brief: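 qHTS format: compounds tested as titrations against IL-1beta/TNF-alpha-activated HepG2 lysate JNK3 with biotin-GST-cJun substrate and 10 uM ATP at room temperature. Loss of anti-phospho-cJun AlphaScreen signal indicates inhibition.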

[6] = molecular target: 3',5'-cyclic-AMP phosphodiesterase 4B (Homo sapiens) (UniProt Q07343); test: qHTS Assay for Inhibitors of PDE-IV (AID 607; active means well fitted activation curve with a large enough effect in the main read-out, with a control signal flat, not every such curve was filed as active; further: % of control where 0% means no effect); conditions: HEK293 ACTOne CNG channel cells, membrane potential fluorescence; series mostly up to 22.9 µM
Method in brief: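 ACTOne HEK293 cells carry a modified cAMP-gated CNG channel and express endogenous PDE4; plated 1000 cells/well, compounds up to 22.9 uM final. Membrane-potential dye fluorescence (ex 535/em 590) was read; parental cells received 10 uM forskolin + 100 uM RO 20-1724.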

[7] = molecular target: Cytochrome P450 1A2 (Homo sapiens) (UniProt P05177); test: p450-cyp1a2 (AID 410; calls by dose curve;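 further: -100% = full effect of reference inhibitor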); conditions: recombinant CYP1A2, luciferin-ME demethylation, luminescence; series mostly up to 11.4 µM
Method in brief: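 Inhibition was calculated relative to 57 uM furafylline (full inhibition). The reaction used human CYP1A2 at 20nM with Luciferin-ME at its Km, 100uM, driven by an NADPH-regenerating system for 60 min at room temperature.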

[8] = NFAT Signaling Pathway (AID 444); conditions: Jurkat NFAT-bla M1, carbachol, beta-lactamase ratio, 5 h; at 7.69 µM (top of the series) unless noted;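 further: carbachol stimulus at about its EC50 of 1 µM final; on the % scale 0 is the no-effect control and ±100 the full control effect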
Method in brief: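 Jurkat cells with NFAT-driven β-lactamase reporter and co-expressed M1 receptor, stimulated with carbachol (final 1 uM, ~EC50), compound titration, 5 h at 37 °C. CCF4 loaded 1 h at RT; 460/530 nm ratio gave %activity and AC50.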

[9] = molecular target: Glucocorticoid receptor (Homo sapiens) (UniProt P04150); test: GR-GFP Redistribution (AID 450;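 active means compounds whose dose series gives a full or clear partial fitted curve of increased nuclear translocation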; further: potency means the concentration at half of the fitted maximal effect); conditions: U2OS GR-GFP nuclear translocation, laser cytometry, 2 h

Chain of Glucocorticoid receptor (Homo sapiens) (P04150 whole entry, looked up, the tested form may be a part): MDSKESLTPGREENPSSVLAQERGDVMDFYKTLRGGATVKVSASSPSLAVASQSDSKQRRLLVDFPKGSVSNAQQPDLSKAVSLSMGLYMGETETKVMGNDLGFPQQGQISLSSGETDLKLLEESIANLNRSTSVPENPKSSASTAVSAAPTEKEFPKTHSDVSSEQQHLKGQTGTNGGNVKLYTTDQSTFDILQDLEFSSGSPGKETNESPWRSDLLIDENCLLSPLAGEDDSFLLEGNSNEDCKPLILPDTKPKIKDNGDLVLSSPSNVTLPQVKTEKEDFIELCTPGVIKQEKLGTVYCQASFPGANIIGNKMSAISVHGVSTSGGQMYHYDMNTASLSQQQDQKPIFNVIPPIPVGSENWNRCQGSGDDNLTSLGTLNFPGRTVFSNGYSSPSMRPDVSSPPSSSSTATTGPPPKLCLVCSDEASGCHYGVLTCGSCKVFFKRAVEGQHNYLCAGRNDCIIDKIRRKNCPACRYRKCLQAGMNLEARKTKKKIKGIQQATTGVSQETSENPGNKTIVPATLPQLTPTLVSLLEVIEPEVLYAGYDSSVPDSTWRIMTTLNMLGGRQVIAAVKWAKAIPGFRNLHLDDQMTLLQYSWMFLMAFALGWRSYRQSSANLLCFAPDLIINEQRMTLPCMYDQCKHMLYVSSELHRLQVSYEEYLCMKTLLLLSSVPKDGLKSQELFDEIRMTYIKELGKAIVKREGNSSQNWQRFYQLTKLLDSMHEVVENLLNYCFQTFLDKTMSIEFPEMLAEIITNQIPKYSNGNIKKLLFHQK
Chain of 3',5'-cyclic-AMP phosphodiesterase 4B (Homo sapiens) (Q07343 whole entry, looked up): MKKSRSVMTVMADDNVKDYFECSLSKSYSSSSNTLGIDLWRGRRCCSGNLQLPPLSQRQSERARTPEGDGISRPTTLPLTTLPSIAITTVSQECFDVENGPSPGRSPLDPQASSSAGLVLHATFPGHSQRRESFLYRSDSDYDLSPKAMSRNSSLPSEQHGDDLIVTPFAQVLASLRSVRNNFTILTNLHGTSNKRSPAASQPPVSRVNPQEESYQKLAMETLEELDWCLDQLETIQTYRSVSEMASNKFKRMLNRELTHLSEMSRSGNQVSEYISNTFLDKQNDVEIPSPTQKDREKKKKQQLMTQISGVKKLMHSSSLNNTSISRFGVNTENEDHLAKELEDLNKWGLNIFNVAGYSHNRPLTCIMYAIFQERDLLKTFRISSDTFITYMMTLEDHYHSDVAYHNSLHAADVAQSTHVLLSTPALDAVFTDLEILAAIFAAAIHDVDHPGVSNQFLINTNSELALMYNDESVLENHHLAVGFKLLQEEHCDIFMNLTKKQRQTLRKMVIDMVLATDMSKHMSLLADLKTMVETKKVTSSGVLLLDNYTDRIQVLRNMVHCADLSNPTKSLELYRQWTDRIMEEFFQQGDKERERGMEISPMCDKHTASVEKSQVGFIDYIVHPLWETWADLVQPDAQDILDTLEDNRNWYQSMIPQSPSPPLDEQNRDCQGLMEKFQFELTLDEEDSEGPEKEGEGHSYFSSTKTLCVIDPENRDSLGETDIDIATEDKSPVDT
Chain of Lysosomal acid glucosylceramidase (Homo sapiens) (P04062 whole entry, looked up): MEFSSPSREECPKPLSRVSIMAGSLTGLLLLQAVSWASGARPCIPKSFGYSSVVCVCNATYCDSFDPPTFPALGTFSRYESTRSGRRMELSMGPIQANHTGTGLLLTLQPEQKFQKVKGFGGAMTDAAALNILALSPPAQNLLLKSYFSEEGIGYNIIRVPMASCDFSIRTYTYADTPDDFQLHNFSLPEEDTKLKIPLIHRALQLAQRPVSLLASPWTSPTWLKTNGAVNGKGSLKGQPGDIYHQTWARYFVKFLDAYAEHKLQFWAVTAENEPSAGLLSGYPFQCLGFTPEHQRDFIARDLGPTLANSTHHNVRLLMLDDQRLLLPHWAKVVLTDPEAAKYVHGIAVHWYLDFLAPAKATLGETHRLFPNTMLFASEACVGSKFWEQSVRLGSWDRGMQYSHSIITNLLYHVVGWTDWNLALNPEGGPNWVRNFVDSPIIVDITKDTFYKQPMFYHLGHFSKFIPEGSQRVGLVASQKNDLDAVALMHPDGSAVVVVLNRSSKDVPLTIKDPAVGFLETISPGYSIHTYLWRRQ
Chain of Cytochrome P450 1A2 (Homo sapiens) (P05177 whole entry, looked up): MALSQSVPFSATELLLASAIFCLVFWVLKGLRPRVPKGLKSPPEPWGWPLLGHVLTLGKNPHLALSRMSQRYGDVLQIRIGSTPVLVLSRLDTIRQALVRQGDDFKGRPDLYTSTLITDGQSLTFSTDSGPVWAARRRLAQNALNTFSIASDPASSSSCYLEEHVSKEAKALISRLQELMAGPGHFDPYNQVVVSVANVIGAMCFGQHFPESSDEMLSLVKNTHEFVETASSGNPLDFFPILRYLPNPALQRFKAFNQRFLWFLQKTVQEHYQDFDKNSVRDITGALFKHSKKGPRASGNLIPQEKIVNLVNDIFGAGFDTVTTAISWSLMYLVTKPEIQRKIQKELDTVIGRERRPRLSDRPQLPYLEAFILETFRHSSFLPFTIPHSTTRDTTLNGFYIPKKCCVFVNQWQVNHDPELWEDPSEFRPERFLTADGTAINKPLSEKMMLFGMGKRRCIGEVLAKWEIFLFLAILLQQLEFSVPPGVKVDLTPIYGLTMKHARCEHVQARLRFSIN

Cc1ccc(S(=O)(=O)O[C@H]2CN3CCC2CC3)cc1
inactive: Potency [1] > 11.4 µM | activity change, negative = inhibition [2] 10.6% | activity, negative = inhibition [3] -1.72% | Potency [4] > 9.22 µM | activity change, negative = inhibition [5] 5.42% [at 11.4 µM] | outcome [6]

O=C(O)/C=C\c1ccc[c]([Sb](=[O])([OH])[OH])c1
inactive: activity change, negative = inhibition [2] -8.12% | activity change, negative = inhibition [7] -9.5% [at 2.29 µM] | activity change, negative = inhibition [8] 12.6% | activity, negative = inhibition [3] -20.4% | Potency [9] > 46 µM | Potency [4] > 9.22 µM | activity change, negative = inhibition [5] 3.13% [at 11.4 µM] | outcome [6]
